Experimental findings from PMC11006913 are described below.

Experiment in all cases: PBM; 200 nM protein, PBS
Details in all cases: dsDNA, one strand shown

The target of assay [1] is HESX1 (Homo sapiens, UniProt Q9UBX0 95-180, R165K).
Assay [2] deals with SHOX (Homo sapiens, UniProt O15266 103-189).
The target of assay [3] is ALX4 (Homo sapiens, UniProt Q9H161 200-286, Q225E).
For assay [4], the target named is HESX1 (Homo sapiens, UniProt Q9UBX0 95-180).
In assay [5] the target is MSX2 (Homo sapiens, UniProt P35548 130-214, R199I).
Assay [6] has as its target ALX1 (Homo sapiens, UniProt Q15699 118-204, L144V).
Assay [7] concerns the target ALX3 (Homo sapiens, UniProt O95076 139-225, N203Q).
Assay [8] deals with SHOX (Homo sapiens, UniProt O15266 103-189, R173C).
Assay [9] has as its target ALX1 (Homo sapiens, UniProt Q15699 118-204, L144R).
The target in assay [10] is ALX3 (Homo sapiens, UniProt O95076 139-225).
Assay [11] addresses PROP1 (Homo sapiens, UniProt O75360 56-141).
In assay [12] the target is HESX1 (Homo sapiens, UniProt Q9UBX0 95-180, R109Q).
Assay [13] concerns the target PROP1 (Homo sapiens, UniProt O75360 56-141, R99H).
Assay [14] addresses ALX3 (Homo sapiens, UniProt O95076 139-225, L168Q).
Assay [15] addresses HESX1 (Homo sapiens, UniProt Q9UBX0 95-180, P111T).
Assay [16] addresses ALX3 (Homo sapiens, UniProt O95076 139-225, L168V).
The target in assay [17] is PROP1 (Homo sapiens, UniProt O75360 56-141, F88S).
In assay [18] the target is HESX1 (Homo sapiens, UniProt Q9UBX0 95-180, F115L).
Assay [19] concerns the target ALX1 (Homo sapiens, UniProt Q15699 118-204).
In assay [20] the target is ALX3 (Homo sapiens, UniProt O95076 139-225, N203S).
ALX3 (Homo sapiens, UniProt O95076 139-225, N203S), sequence (O95076 139-225 N203S): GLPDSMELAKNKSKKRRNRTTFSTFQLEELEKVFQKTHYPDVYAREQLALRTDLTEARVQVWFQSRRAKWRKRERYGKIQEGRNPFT

PROP1 (Homo sapiens, UniProt O75360 56-141, F88S), sequence (O75360 56-141 F88S): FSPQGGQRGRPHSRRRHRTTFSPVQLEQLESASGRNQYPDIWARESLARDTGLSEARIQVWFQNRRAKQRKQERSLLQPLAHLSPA
SHOX (Homo sapiens, UniProt O15266 103-189), sequence (O15266 103-189): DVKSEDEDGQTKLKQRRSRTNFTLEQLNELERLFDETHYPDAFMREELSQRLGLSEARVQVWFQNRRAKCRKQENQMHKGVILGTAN
ALX1 (Homo sapiens, UniProt Q15699 118-204), sequence (Q15699 118-204): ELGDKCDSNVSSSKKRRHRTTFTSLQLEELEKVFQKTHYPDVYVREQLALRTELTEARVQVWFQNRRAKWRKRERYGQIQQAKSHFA
ALX3 (Homo sapiens, UniProt O95076 139-225), sequence (O95076 139-225): as the sequence (O95076 139-225 N203S) above, with S65N counted along it
ALX1 (Homo sapiens, UniProt Q15699 118-204, L144V), sequence (Q15699 118-204 L144V): as the sequence (Q15699 118-204) above, with L27V counted along it
HESX1 (Homo sapiens, UniProt Q9UBX0 95-180, F115L), sequence (Q9UBX0 95-180 F115L): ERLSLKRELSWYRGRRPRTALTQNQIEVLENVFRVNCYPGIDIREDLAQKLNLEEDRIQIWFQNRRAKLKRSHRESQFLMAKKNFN
HESX1 (Homo sapiens, UniProt Q9UBX0 95-180), sequence (Q9UBX0 95-180): as the sequence (Q9UBX0 95-180 F115L) above, with L21F counted along it
PROP1 (Homo sapiens, UniProt O75360 56-141, R99H), sequence (O75360 56-141 R99H): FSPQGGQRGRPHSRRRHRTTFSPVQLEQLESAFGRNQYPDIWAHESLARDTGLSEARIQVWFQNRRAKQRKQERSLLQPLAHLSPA
ALX3 (Homo sapiens, UniProt O95076 139-225, L168V), sequence (O95076 139-225 L168V): as the sequence (O95076 139-225 N203S) above, with L30V, S65N counted along it
PROP1 (Homo sapiens, UniProt O75360 56-141), sequence (O75360 56-141): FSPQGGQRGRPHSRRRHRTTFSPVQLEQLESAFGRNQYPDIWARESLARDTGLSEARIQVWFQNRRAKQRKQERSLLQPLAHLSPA
ALX4, sequence (Q9H161 200-286 Q225E): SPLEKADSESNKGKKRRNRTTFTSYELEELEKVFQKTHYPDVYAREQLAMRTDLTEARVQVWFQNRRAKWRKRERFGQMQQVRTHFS
ALX3 (Homo sapiens, UniProt O95076 139-225, N203Q), sequence (O95076 139-225 N203Q): as the sequence (O95076 139-225 N203S) above, with S65Q counted along it
HESX1 (Homo sapiens, UniProt Q9UBX0 95-180, P111T), sequence (Q9UBX0 95-180 P111T): as the sequence (Q9UBX0 95-180 F115L) above, with P17T, L21F counted along it
HESX1 (Homo sapiens, UniProt Q9UBX0 95-180, R109Q), sequence (Q9UBX0 95-180 R109Q): as the sequence (Q9UBX0 95-180 F115L) above, with R15Q, L21F counted along it
MSX2, sequence (P35548 130-214 R199I): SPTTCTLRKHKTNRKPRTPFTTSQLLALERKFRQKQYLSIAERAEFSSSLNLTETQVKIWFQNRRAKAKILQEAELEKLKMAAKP
SHOX (Homo sapiens, UniProt O15266 103-189, R173C), sequence (O15266 103-189 R173C): as the sequence (O15266 103-189) above, with R71C counted along it
ALX3 (Homo sapiens, UniProt O95076 139-225, L168Q), sequence (O95076 139-225 L168Q): as the sequence (O95076 139-225 N203S) above, with L30Q, S65N counted along it
HESX1 (Homo sapiens, UniProt Q9UBX0 95-180, R165K), sequence (Q9UBX0 95-180 R165K): as the sequence (Q9UBX0 95-180 F115L) above, with L21F, R71K counted along it
ALX1 (Homo sapiens, UniProt Q15699 118-204, L144R), sequence (Q15699 118-204 L144R): as the sequence (Q15699 118-204) above, with L27R counted along it

As to TTAATTAA, the binding signal in assay [1] was 13.7 upbm affinity estimate (log intensity, higher = more binding, comparable within an allelic series); in [2], 13.3 upbm affinity estimate (log intensity, higher = more binding, comparable within an allelic series); in [3] it was 14.7 upbm affinity estimate (log intensity, higher = more binding, comparable within an allelic series); in assay [4] it was 13.6 upbm affinity estimate (log intensity, higher = more binding, comparable within an allelic series); in assay [5] it was 13.1 upbm affinity estimate (log intensity, higher = more binding, comparable within an allelic series); in assay [6], 12.3 upbm affinity estimate (log intensity, higher = more binding, comparable within an allelic series). The binding signal is 8.75 upbm affinity estimate (log intensity, higher = more binding, comparable within an allelic series) in assay [7]; 11.2 upbm affinity estimate (log intensity, higher = more binding, comparable within an allelic series) in assay [8]; 11.9 upbm affinity estimate (log intensity, higher = more binding, comparable within an allelic series) in [9]; 13 upbm affinity estimate (log intensity, higher = more binding, comparable within an allelic series) in [10]; 12.3 upbm affinity estimate (log intensity, higher = more binding, comparable within an allelic series) in assay [11]; 11.2 upbm affinity estimate (log intensity, higher = more binding, comparable within an allelic series) in assay [12]. For the same sequence, the binding signal in [13] is 12.4 upbm affinity estimate (log intensity, higher = more binding, comparable within an allelic series); in [14] it was 11.7 upbm affinity estimate (log intensity, higher = more binding, comparable within an allelic series); in assay [15], 12.6 upbm affinity estimate (log intensity, higher = more binding, comparable within an allelic series); in [16], 11.6 upbm affinity estimate (log intensity, higher = more binding, comparable within an allelic series); in assay [17] it was 8.42 upbm affinity estimate (log intensity, higher = more binding, comparable within an allelic series); in [18], 8.85 upbm affinity estimate (log intensity, higher = more binding, comparable within an allelic series). Besides, the binding signal was 12.9 upbm affinity estimate (log intensity, higher = more binding, comparable within an allelic series) in assay [19] and 8.98 upbm affinity estimate (log intensity, higher = more binding, comparable within an allelic series) in assay [20].

On to GCTAATTA, for which the binding signal in assay [1] was 13.8 upbm affinity estimate (log intensity, higher = more binding, comparable within an allelic series); in [2], 13.5 upbm affinity estimate (log intensity, higher = more binding, comparable within an allelic series); in [3], 14.4 upbm affinity estimate (log intensity, higher = more binding, comparable within an allelic series); in assay [4] it was 13.6 upbm affinity estimate (log intensity, higher = more binding, comparable within an allelic series); in [5], 13.5 upbm affinity estimate (log intensity, higher = more binding, comparable within an allelic series); in [6], 12.4 upbm affinity estimate (log intensity, higher = more binding, comparable within an allelic series). For the same sequence, the binding signal in [7] was 8.53 upbm affinity estimate (log intensity, higher = more binding, comparable within an allelic series); in [8], 10.9 upbm affinity estimate (log intensity, higher = more binding, comparable within an allelic series); in assay [9], 12 upbm affinity estimate (log intensity, higher = more binding, comparable within an allelic series); in assay [10] it was 13 upbm affinity estimate (log intensity, higher = more binding, comparable within an allelic series); in [11] it was 12.1 upbm affinity estimate (log intensity, higher = more binding, comparable within an allelic series); in assay [12], 10.5 upbm affinity estimate (log intensity, higher = more binding, comparable within an allelic series). Further, the binding signal in [13] was 12.3 upbm affinity estimate (log intensity, higher = more binding, comparable within an allelic series); in [14], 11.4 upbm affinity estimate (log intensity, higher = more binding, comparable within an allelic series); in assay [15] it was 12.4 upbm affinity estimate (log intensity, higher = more binding, comparable within an allelic series); in assay [16], 11.2 upbm affinity estimate (log intensity, higher = more binding, comparable within an allelic series); in assay [17] it was 8.03 upbm affinity estimate (log intensity, higher = more binding, comparable within an allelic series); in [18], 8.29 upbm affinity estimate (log intensity, higher = more binding, comparable within an allelic series). For the same sequence, the binding signal is 13.1 upbm affinity estimate (log intensity, higher = more binding, comparable within an allelic series) in assay [19] and 8.71 upbm affinity estimate (log intensity, higher = more binding, comparable within an allelic series) in assay [20].

With AATTAATA, the binding signal in assay [1] is 12.2 upbm affinity estimate (log intensity, higher = more binding, comparable within an allelic series); in [2], 12 upbm affinity estimate (log intensity, higher = more binding, comparable within an allelic series); in [3] it was 13.4 upbm affinity estimate (log intensity, higher = more binding, comparable within an allelic series); in assay [4], 12.1 upbm affinity estimate (log intensity, higher = more binding, comparable within an allelic series); in assay [5] it was 12.5 upbm affinity estimate (log intensity, higher = more binding, comparable within an allelic series); in [6], 11.8 upbm affinity estimate (log intensity, higher = more binding, comparable within an allelic series). Moreover, the binding signal in [7] was 8.72 upbm affinity estimate (log intensity, higher = more binding, comparable within an allelic series); in assay [8], 9.56 upbm affinity estimate (log intensity, higher = more binding, comparable within an allelic series); in [9], 11.6 upbm affinity estimate (log intensity, higher = more binding, comparable within an allelic series); in assay [10], 12.5 upbm affinity estimate (log intensity, higher = more binding, comparable within an allelic series); in assay [11], 11.3 upbm affinity estimate (log intensity, higher = more binding, comparable within an allelic series); in [12], 9.32 upbm affinity estimate (log intensity, higher = more binding, comparable within an allelic series). In addition, the binding signal in assay [13] was 11.4 upbm affinity estimate (log intensity, higher = more binding, comparable within an allelic series); in assay [14], 10.7 upbm affinity estimate (log intensity, higher = more binding, comparable within an allelic series); in assay [15], 10.8 upbm affinity estimate (log intensity, higher = more binding, comparable within an allelic series); in [16], 10.3 upbm affinity estimate (log intensity, higher = more binding, comparable within an allelic series); in [17], 8.02 upbm affinity estimate (log intensity, higher = more binding, comparable within an allelic series); in assay [18], 8.27 upbm affinity estimate (log intensity, higher = more binding, comparable within an allelic series). For the same sequence, the binding signal in assay [19] is 12.3 upbm affinity estimate (log intensity, higher = more binding, comparable within an allelic series); in assay [20], 8.82 upbm affinity estimate (log intensity, higher = more binding, comparable within an allelic series).

As for GCAATTAA, the binding signal was 12.6 upbm affinity estimate (log intensity, higher = more binding, comparable within an allelic series) in assay [1]; 12.1 upbm affinity estimate (log intensity, higher = more binding, comparable within an allelic series) in assay [2]; 13.3 upbm affinity estimate (log intensity, higher = more binding, comparable within an allelic series) in assay [3]; 12.7 upbm affinity estimate (log intensity, higher = more binding, comparable within an allelic series) in [4]; 13.2 upbm affinity estimate (log intensity, higher = more binding, comparable within an allelic series) in assay [5]; 11.6 upbm affinity estimate (log intensity, higher = more binding, comparable within an allelic series) in assay [6]. The binding signal in assay [7] is 8.37 upbm affinity estimate (log intensity, higher = more binding, comparable within an allelic series); in assay [8], 9.65 upbm affinity estimate (log intensity, higher = more binding, comparable within an allelic series); in assay [9] it was 11.3 upbm affinity estimate (log intensity, higher = more binding, comparable within an allelic series); in assay [10], 12.4 upbm affinity estimate (log intensity, higher = more binding, comparable within an allelic series); in assay [11], 11.5 upbm affinity estimate (log intensity, higher = more binding, comparable within an allelic series); in assay [12], 9.34 upbm affinity estimate (log intensity, higher = more binding, comparable within an allelic series). Moreover, the binding signal was 11.6 upbm affinity estimate (log intensity, higher = more binding, comparable within an allelic series) in assay [13]; 10.7 upbm affinity estimate (log intensity, higher = more binding, comparable within an allelic series) in assay [14]; 11.2 upbm affinity estimate (log intensity, higher = more binding, comparable within an allelic series) in assay [15]; 10.2 upbm affinity estimate (log intensity, higher = more binding, comparable within an allelic series) in assay [16]; 7.72 upbm affinity estimate (log intensity, higher = more binding, comparable within an allelic series) in assay [17]; 7.72 upbm affinity estimate (log intensity, higher = more binding, comparable within an allelic series) in assay [18]. Besides, the binding signal is 12.2 upbm affinity estimate (log intensity, higher = more binding, comparable within an allelic series) in [19] and 8.51 upbm affinity estimate (log intensity, higher = more binding, comparable within an allelic series) in [20].
